Bioassay records (PubChem)
PrPC surface inh = reduces human prion protein on the cell surface | 370,000 tested, 0.43% active | cell surface PrPC, TR-FRET read-out | inhibition, % at 13.8 µM; in the data active = inhibition above about 24%; also: 0% = median of the test wells and 100% = reference compound wells
PrP UTR inh = inhibition of PrP 5' UTR reporter expression | cell-based PrP 5' UTR mRNA reporter, plate reader | inhibition, % (concentration not given with the values) | 340,000 tested, 0.35% active | AID 488862; in the data active = inhibition above about 52%; also: 0 = median of the neutral control wells
RecA intein inh = blocks M. tuberculosis RecA intein splicing. cell-free RecA intein splicing, fluorescence. inhibition, % (concentration not given with the values). 290,000 tested, 0.75% active; in the data active = inhibition above about 30%; inconclusive = no clear call, values can overlap the other calls;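 also: 0% = vehicle wells and 100% = reference inhibitor control wells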
3CLpro inhibitor = SARS-CoV 3CLpro protease inhibition | P0C6X7 | recombinant SARS-CoV 3CLpro, quenched FRET peptide cleavage | inhibition, % at 6 µM | 290,000 tested, 0.14% active; in the data active = inhibition above about 12%
Mtb hypoxia inh = inhibitors of hypoxia-regulated fluorescent reporter in Mycobacterium tuberculosis; M. tuberculosis hypoxia-regulated fluorescent reporter, fluorescence; fluorescence inhibition, % (test concentration not listed); 300,000 tested, 0.1% active; in the data active = fluorescence inhibition mostly above about 23%, no sharp cut-off; inactive = mostly below about 17%
BJeLR viability = BJeLR cell viability loss. AID 1554. inhibition, % (concentration not given with the values). BJeLR (HRASV12) viability, CellTiter-Glo ATP luminescence, 48 h. 300,000 tested, 0.17% active; in the data active = inhibition above about 50%; inconclusive = no clear call, values can overlap the other calls
GFP chromophore = counter-screen GFP chromophore formation inhibition; cell-free GFP chromophore formation, fluorescence; 2,100 tested, 83% active; EC50, µM; AID 434968; shares compounds with RecA intein inh; call rule not given here
PrP 5UTR single = prion 5' UTR mRNA inhibition, cherry-pick retest; shares compounds with PrP UTR inh; inhibition, % at 2.5 µM; 1,100 tested, 48% active; cell-based prion protein 5' UTR reporter, plate reader; in the data active = inhibition above about 54%; inconclusive = no clear call, values can overlap the other calls
PrPC confirm = confirmation of inhibitors of cell surface human prion protein; shares compounds with PrPC surface inh; cell surface PrPC level, TR-FRET; inhibition, % at 13.8 µM; 1,500 tested, 65% active; AID 743200; in the data active = inhibition above about 25%
LD9 cytotox = LD9 cell cytotoxicity, PrPc inhibitor counter-screen; shares compounds with PrPC surface inh; LD9 cells cytotoxicity, luminescence viability; inhibition, % at 13.8 µM; 1,500 tested, 29% active; in the data active = inhibition above about 9.5%
Active calls of the source: *; ? = inconclusive; · = no result given. Compounds with a hit are over-represented: about 1.4% of the library has one in this group of screens.

SMILES	PrPC surface inh	PrP UTR inh	RecA intein inh	3CLpro inhibitor	Mtb hypoxia inh	BJeLR viability	PrP 5UTR single	others
CC(=O)OC1CC(OC2C(O)CC(OC3C(O)CC(OC4CCC5(C)C(CCC6C5CCC5(C)C(C7=CC(=O)OC7)CCC65O)C4)OC3C)OC2C)OC(C)C1OC1OC(CO)C(O)C(O)C1O (stereo not given)	3.9	96.2*	·	·	·	·	89.5*
COc1ccc(S(=O)(=O)N2c3cc(Cl)ccc3Oc3nc4ccccc4nc32)cc1	-1.7	71.1*	-3.4	1.3	·	74.2*	88.4*
CC(=O)N1c2ccc(F)c(F)c2CC1C (stereo not given)	·	·	·	·	6.4	·	·
COc1ccc(C(CC(=O)O)c2cc(OC)c(OC)c(OC)c2)cc1OC (stereo not given)	-0.7	-23.1	·	·	·	·	·
COc1ccccc1NC(=O)c1nc(S(=O)(=O)Cc2ccccc2)ncc1Cl	-7.3	-9.7	3.1	1.1	·	-14.3	·
Cc1ccccc1S(=O)(=O)N1C(c2ccc(Cl)cc2)CC=C(C(=O)O)C1c1ccccc1 (stereo not given)	·	·	·	·	-0.5	·	·
O=C(c1oc(=O)c2ccccc2c1-c1ccccc1)N1CCC(O)CC1	9.3	68.3*	-1.2	-1.2	·	-4.9	-21.1
Cn1cnc([N+](=O)[O-])c1S(=O)(=O)c1ccc(Cl)cc1	36.6*	-19.7	61.2*	4.0	18.2	-13.2	·	GFP chromophore=38.8*;PrPC confirm=0.5;LD9 cytotox=91.3*
CC(N)=C(C#N)C(=O)CSc1nc2ccccc2c(=O)n1CCCO	·	·	·	·	5.2	·	·
Cc1sc(NC(=S)NC(=O)c2ccco2)c(C(N)=O)c1C	3.1	-34.2	-2.1	1.5	-6.5	1.5	·
O=C(CN1C(=O)c2ccccc2S1(=O)=O)c1ccc2c(c1)OCCCO2	3.1	94.9*	-0.2	-2.4	15.5	-2.9	97.3*
CCN1C(=O)C(NC(C)=O)c2cc(Br)ccc21 (stereo not given)	-9.0	-15.4	-0.5	-5.2	·	-5.7	·
O=[N+]([O-])c1ccc(Sc2cccc[n+]2[O-])c2nonc12	37.4*	-19.4	44.8*	2.4	·	30.1	·	GFP chromophore=19.4*;PrPC confirm=73.0*;LD9 cytotox=98.6*
Cc1ccc(-c2n[nH]c(=S)n2/N=C/c2ccc(C)s2)cc1	-1.8	66.1*	-0.3	1.3	·	-3.4	8.2
CN1C(=O)C(=Cc2ccc(N3CCCCC3)o2)C(=O)N(C)C1=S	-3.1	54.3*	-2.5	-1.0	·	2.6	-12.0
CC(=O)Nc1cccc(C(=O)O)n1	3.2	87.8*	0.1	1.0	18.4	-5.0	-10.7
COC(=O)c1ccc2c(c1)c(-c1ccccc1)c(-c1ccccc1)n2C	-2.5	84.6*	·	·	-6.6	·	-27.4
O=S1(=O)CC(N2CCCCC2)C(N2CCCCC2)C1 (stereo not given)	0.7	69.3*	-1.9	-3.1	6.2	3.9	-6.2
O=C(NCc1ccccc1)C(=O)NCC1OCCN1S(=O)(=O)c1ccc2c(c1)OCCO2 (stereo not given)	-5.7	39.5	0.8	-0.2	1.9	9.1	·
Cc1cc(C2CCCCC2)n(O)c(=O)c1	8.0	68.9*	·	·	·	·	32.0
Cc1ccc2nc(NC(=O)c3ccco3)sc2c1	3.2	59.3*	-5.9	-2.4	·	10.2	37.6
C/C(=N\NC(N)=O)c1ccccc1	6.7	72.3*	-3.8	2.5	·	-0.3	-7.0
COc1cc(NC(=S)Nc2cccc(Cl)c2Cl)c(OC)cc1Cl	5.5	-7.3	-1.9	-1.4	2.5	1.8	·
O=S(=O)(Nc1cccnc1)c1cccc(C(F)(F)F)c1	4.4	-16.8	-2.4	1.2	12.5	9.1	·
O=C(Nc1ccccc1)C1=C(c2ccccc2)S(=O)(=O)CCS1(=O)=O	33.3*	-8.1	93.7*	1.4	1.2	12.2	·	GFP chromophore=1.54*;PrPC confirm=0.2;LD9 cytotox=69.6*
SMILES	PrPC surface inh	PrP UTR inh	RecA intein inh	3CLpro inhibitor	Mtb hypoxia inh	BJeLR viability	PrP 5UTR single	others
O=C1C=C(c2ccccc2)CC(c2cccs2)C1n1cnc([N+](=O)[O-])c1 (stereo not given)	-2.1	-4.7	3.7	1.0	·	2.1	·
Cc1ccc2nc(NC(=S)NC(=O)c3ccco3)sc2c1	9.1	-95.5	0.7	-4.3	19.8	-10.2	·
CCn1c(Cl)c(C=O)s/c1=N\S(=O)(=O)c1ccccc1	53.1*	-16.8	88.9*	-3.8	·	16.3	·	GFP chromophore=14.7*;PrPC confirm=102.0*;LD9 cytotox=94.4*
Cc1ccc(C)c(NC(=O)CN(C)C(=O)c2cc(S(=O)(=O)N3CCOCC3)ccc2N2CCCC2)c1	-6.0	-5.5	-1.4	1.8	2.5	-6.1	·
CCCNC(=O)c1nnsc1S(=O)c1ccc(Cl)cc1 (stereo not given)	90.9*	-27.5	55.1*	2.5	24.5	-1.0	·	GFP chromophore=38.5*;PrPC confirm=15.5;LD9 cytotox=95.2*
Nc1nc(-c2nonc2N)no1	-3.2	70.9*	-1.7	-1.7	7.7	12.7	-20.3
N#CNC(=Nc1ccccc1)SCc1ccc(C(=O)O)cc1	-1.8	-12.1	6.8	-1.3	5.6	0.3	·
Oc1ccc(NCc2ccccc2OCc2ccccc2F)cc1	-13.2	-31.8	4.1	-0.3	·	-4.2	·
Cn1c(-c2ccccc2)cc2onc(-c3ccccc3)c2c1=O	6.3	63.5*	·	·	7.4	·	31.6
CCOC(=O)c1c(C)[nH]c(C(=O)N/N=C/c2ccc(Br)cc2)c1C	2.2	55.1*	1.8	-0.3	·	45.6	87.7*
O=C(CN1C(=O)c2ccccc2S1(=O)=O)c1ccc2c(c1)OCCO2	-7.5	91.1*	0.0	-6.6	4.7	-4.6	93.4*
COc1ccc(/C=C/c2c(-c3ccc(OC)cc3)oc3ccc(-c4ccc(OC)cc4)cc23)cc1	0.7	4.7	-37.4	-5.3	·	0.9	·
Nc1ccc2c(c1)C(=O)C(=O)c1ccccc1-2	64.0*	-37.2	97.2*	-2.2	·	114.3*	·	GFP chromophore=5.15*;PrPC confirm=61.2*;LD9 cytotox=99.3*
O=C1C(Nc2ccc(O)cc2)=C/C(=N/S(=O)(=O)c2cccs2)c2ccccc21	46.1*	-9.2	96.5*	7.2	·	9.6	·	GFP chromophore=0.192*;PrPC confirm=58.9*;LD9 cytotox=99.2*
CCC1Nc2ncnc(N3CCc4ccccc4C3)c2N(Cc2ccc(Cl)cc2)C1=O (stereo not given)	-2.4	3.0	·	·	6.5	·	·
CCN(CC)S(=O)(=O)c1ccc(N2CCOCC2)c(NC(=O)c2cccc3ccccc23)c1	-3.1	-7.9	-2.0	1.4	8.4	-12.1	·
CCC(C)C1C(C#N)=C(N)Oc2n[nH]c(-c3ccccc3)c21 (stereo not given)	-2.9	-34.5	4.8	3.7	-2.0	3.2	·
NC(=S)NN=C1CC(n2nnn(-c3cccc(Cl)c3)c2=S)C2COC1O2 (stereo not given)	·	·	·	·	-2.4	·	·
O=c1c(Cl)c(N2CCCCC2)cnn1-c1nc2ccccc2[nH]1	0.8	74.8*	1.3	-7.5	8.1	24.8	69.2*
CCCCN(C(=O)c1ccc(Cl)cc1)C1CC2CCC(C1)N2C (stereo not given)	-0.5	71.8*	-5.9	1.3	9.5	-5.2	-14.0
O=C(NCc1ccccc1)C(=O)Nc1nc(C23CC4CC(CC(C4)C2)C3)cs1	1.4	4.6	2.0	1.3	-1.3	8.2	·
